In PubChem BioAssay (NCATS):
Where “and” joins values, the source holds several entries; their conditions need not be identical. Equal values may be shown once. Records with an inconclusive call do not appear. Calls of active or inactive are those of the source. Unless noted, calls follow the shape of the full dose curve.

Experiments:
[1] = qHTS assay for small molecule antagonists of retinoid X receptor alpha signaling (AID 588546); conditions: HEK293T RXRa-UAS-bla, beta-lactamase ratio, antagonist mode; measured here: W530 green channel, cytotoxicity proxy;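 also: cells stimulated with 9-cis-retinoic acid as agonist; % is scaled to controls: 0 for no effect and ±100 for the full control effect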
Summary of the method: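 Beta-lactamase reporter inhibition, read as CCF4 fluorescence ratio (ex 405, em 460/530 nm) after 2 h at RT. HEK293T UAS-bla cells, 2500/well, were stimulated with 9-cis-RA at 500 or 100 nM final alongside test compound for 18 h at 37 C.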

[2] = qHTS assay for small molecule agonists of the antioxidant response element (ARE) signaling pathway (AID 651741; active = well fitted activation curve with a large enough effect in the signal ratio; the % refers to the signal ratio; also: potency is read from the fitted curve at half-maximal effect); conditions: HepG2 ARE-bla reporter, beta-lactamase FRET ratio, 16 h; series mostly up to 96 µM
Summary of the method: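 Agonist activity is measured as ARE-driven beta-lactamase expression in a stable HepG2 reporter line, using 16 h compound treatment at 37 C and a FRET substrate fluorescence readout after 2 h.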

[3] = qHTS profiling for inhibitors of Plasmodium falciparum (3D7) proliferation (AID 743322);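 also: infected erythrocytes exposed to compound for 72 h before lysis; 100% = DMSO vehicle wells and 0% = 0.29 µM artemisinin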; conditions: P. falciparum 3D7 proliferation; at 28.7 µM (top of the series)
Summary of the method: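 Parasite DNA was quantified by SYBR Green I fluorescence (ex 485, em 535 nm) after overnight lysis in saponin/Triton buffer at room temperature. Cultures at 0.3% parasitemia and 2.5% hematocrit were first exposed to compound for 72 h at 37 C; signals were normalised to artemisinin (0.29 uM) and vehicle wells.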

[4] = qHTS profiling for inhibitors of Plasmodium falciparum (DD2) proliferation (AID 743323; call rule not given here); conditions: lower = more inhibition; at 28.7 µM (top of the series)
Summary of the method: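 SYBR Green fluorescence (ex 485, em 535 nm) of lysed cultures gives parasite DNA content; wells normalized to artemisinin (0.29 uM) and DMSO controls. Infected red cells: 0.3% parasitemia, 2.5% hematocrit, 72 h, 37 C.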

[5] = qHTS profiling for inhibitors of Plasmodium falciparum (HB3) proliferation (AID 743324; active = well fitted curve in the direction sought with a large enough effect; an effect the other way counts as inactive or inconclusive;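 also: 100% = DMSO vehicle wells and 0% = artemisinin-treated control wells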); conditions: Plasmodium falciparum HB3 blood-stage proliferation; at 28.7 µM (top of the series)
Summary of the method: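 SYBR Green fluorescence (485 ex/535 em) of lysed cultures, incubated overnight at room temperature in the dark, quantifies parasite DNA. Infected erythrocytes at 0.3% parasitemia and 2.5% hematocrit were exposed 72 h; values normalized to DMSO and 0.29 uM artemisinin controls.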

CP297 = assay: qHTS profiling for inhibitors of Plasmodium falciparum proliferation (AID 504749; active = well fitted curve in the direction sought with a large enough effect; an effect the other way counts as inactive or inconclusive;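 also: 0% = DMSO vehicle and full inhibition = artemisinin control; nearly all actives have a fitted effect of over 60% in size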); conditions: P. falciparum in erythrocytes, SYBR Green DNA, 72 h; series mostly up to 28.7 µM
Summary of the method: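 In a 72 h erythrocytic culture (37 C, humidified, 5% CO2) at 2.5% hematocrit and 0.3% starting parasitemia, compounds were tested; SYBR Green I in detergent lysis buffer stained parasite DNA overnight.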

[6] = Cell Viability - BJ (AID 421); conditions: BJ fibroblast viability, qHTS;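 also: potency is read from the fitted curve at half-maximal effect; cells exposed to compound for 40 hours at 37 °C before readout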
Summary of the method: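 Luminescent ATP signal (CellTiter-Glo, 20 min at room temperature) served as the read-out of viable BJ cells after 40 hours of compound treatment. Responses were scaled between DMSO and 100 uM tamoxifen, and AC50 values were obtained by Hill modeling.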

[7] = Cell Viability - HepG2 (AID 433); conditions: qHTS;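 also: potency is read from the fitted curve at half-maximal effect; potency for ATP loss meaning cytotoxicity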
Summary of the method: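 Cytotoxicity is scored as loss of intracellular ATP in HepG2 cells exposed to compounds for 40 h. Concentration-response curves, normalized to DMSO and 100 uM tamoxifen, give AC50 values.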

[8] = Cell Viability - N2a (AID 540; active = well fitted curve in the direction sought with a large enough effect; an effect the other way counts as inactive or inconclusive;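 also: cells exposed to compound for 40 h at 37 °C; plate controls were DMSO alone for no effect and tamoxifen control for full effect; nearly all actives have a fitted effect of over 45% in size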); conditions: N2a mouse neuroblastoma cell viability; at 92.2 µM (top of the series)
Summary of the method: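 N2a mouse neuroblastoma, 1500 cells/well, 5 hr settle; compound 40 hr, 37 °C; CellTiter-Glo 20 min RT; luminescence; Hill-fit AC50.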

[9] = Cell Viability - NIH 3T3 (AID 541; active = well fitted curve in the direction sought with a large enough effect; an effect the other way counts as inactive or inconclusive;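 also: plate controls were DMSO alone for no effect and tamoxifen positive control for full effect; nearly all actives have a fitted effect of over 25% in size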); conditions: NIH 3T3 cell viability, qHTS; at 92.2 µM (top of the series)
Summary of the method: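 qHTS format; 40 hr compound exposure, 37 °C; CellTiter-Glo luminescence (cellular ATP) read-out after 20 min at RT. Decrease in ATP = cytotoxicity; AC50 from standard Hill fit.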

[10] = Cell Viability - HUV-EC-C (AID 542; active = well fitted curve in the direction sought with a large enough effect; an effect the other way counts as inactive or inconclusive; also: % is scaled to controls: 0 for no effect and ±100 for the full control effect; nearly all actives have a fitted effect of over 35% in size); conditions: HUV-EC-C endothelial cell viability, qHTS; series mostly up to 92.2 µM
Summary of the method: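 Luminescent ATP read-out (CellTiter-Glo, 20 min room temperature) after 40 hr compound treatment of HUV-EC-C cells at 37 °C. Concentration-response data fitted with the standard Hill equation to give AC50; tamoxifen and doxorubicin served as positive controls.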

[11] = Cell Viability - Renal Proximal Tubule (AID 545; active = well fitted curve in the direction sought with a large enough effect; an effect the other way counts as inactive or inconclusive;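 also: 0% = DMSO only and -100% = 100 µM tamoxifen; nearly all actives have a fitted effect of over 40% in size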); conditions: renal proximal tubule cells viability; series mostly up to 91.7 µM
Summary of the method: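 Cytotoxicity is scored as a concentration-dependent drop in cellular ATP in primary rat renal proximal tubule cells exposed for 40 hr. AC50 derives from Hill modelling.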

[12] = Cell Viability - Mesenchymal (AID 546; active = well fitted curve in the direction sought with a large enough effect; an effect the other way counts as inactive or inconclusive;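 also: cells exposed to compound for 40 hours before reading; 0% = DMSO only and -100% = 100 µM tamoxifen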); conditions: mesenchymal cells viability, qHTS; series mostly up to 91.7 µM
Summary of the method: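 CellTiter-Glo luminescence (intracellular ATP, 20 min room temperature) after 40 hr compound exposure at 37 °C of 1000 glomerulus-derived human kidney mesenchymal cells/well; AC50 values obtained by fitting qHTS concentration-response data to the Hill equation.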

[13] = target: Estrogen receptor (Homo sapiens) (UniProt P03372); assay: qHTS assay for small molecule agonists of estrogen receptor alpha signaling (AID 588514); conditions: ER-alpha-UAS-bla HEK293, beta-lactamase ratio, 18 h; series mostly up to 76.8 µM;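 also: 0% = vehicle only and 100% = reference agonist; nearly all actives have a fitted effect of over 70% in size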
Chain of Estrogen receptor (Homo sapiens) (P03372 whole entry, looked up): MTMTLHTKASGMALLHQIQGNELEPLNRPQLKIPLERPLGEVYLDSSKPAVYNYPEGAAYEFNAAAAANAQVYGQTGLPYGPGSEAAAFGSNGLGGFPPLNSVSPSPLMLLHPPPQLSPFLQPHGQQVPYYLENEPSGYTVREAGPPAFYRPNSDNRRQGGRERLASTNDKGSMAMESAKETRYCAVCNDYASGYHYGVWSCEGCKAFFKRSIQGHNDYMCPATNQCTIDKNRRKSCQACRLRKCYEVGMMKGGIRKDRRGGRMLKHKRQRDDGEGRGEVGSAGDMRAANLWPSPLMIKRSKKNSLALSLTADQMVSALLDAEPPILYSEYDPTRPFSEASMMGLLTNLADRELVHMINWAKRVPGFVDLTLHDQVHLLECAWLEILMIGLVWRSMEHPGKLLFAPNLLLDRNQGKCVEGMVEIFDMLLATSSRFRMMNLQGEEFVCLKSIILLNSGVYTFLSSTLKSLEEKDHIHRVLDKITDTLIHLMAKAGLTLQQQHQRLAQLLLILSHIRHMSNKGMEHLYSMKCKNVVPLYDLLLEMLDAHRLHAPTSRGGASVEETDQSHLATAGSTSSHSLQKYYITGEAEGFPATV
Summary of the method: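 Read-out: CCF4 fluorescence from a beta-lactamase reporter in ER-alpha-UAS-bla HEK 293 cells after 18 hrs of compound exposure at 37 C. Normalized to 20 nM 17-beta-estradiol (100%) and DMSO (0%).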

[14] = target: Androgen receptor (Homo sapiens) (UniProt P10275); assay: qHTS assay for small molecule agonists of androgen receptor signaling (AID 588515; active = well fitted curve in the direction sought with a large enough effect in the signal ratio, with a control signal flat; the % refers to the signal ratio; also: % is scaled to controls: 0 for no effect and ±100 for the full control effect); conditions: AR-UAS-bla HEK293, beta-lactamase ratio, agonist 16 h; stronger effect = higher value
Chain of Androgen receptor (Homo sapiens) (P10275 whole entry, looked up): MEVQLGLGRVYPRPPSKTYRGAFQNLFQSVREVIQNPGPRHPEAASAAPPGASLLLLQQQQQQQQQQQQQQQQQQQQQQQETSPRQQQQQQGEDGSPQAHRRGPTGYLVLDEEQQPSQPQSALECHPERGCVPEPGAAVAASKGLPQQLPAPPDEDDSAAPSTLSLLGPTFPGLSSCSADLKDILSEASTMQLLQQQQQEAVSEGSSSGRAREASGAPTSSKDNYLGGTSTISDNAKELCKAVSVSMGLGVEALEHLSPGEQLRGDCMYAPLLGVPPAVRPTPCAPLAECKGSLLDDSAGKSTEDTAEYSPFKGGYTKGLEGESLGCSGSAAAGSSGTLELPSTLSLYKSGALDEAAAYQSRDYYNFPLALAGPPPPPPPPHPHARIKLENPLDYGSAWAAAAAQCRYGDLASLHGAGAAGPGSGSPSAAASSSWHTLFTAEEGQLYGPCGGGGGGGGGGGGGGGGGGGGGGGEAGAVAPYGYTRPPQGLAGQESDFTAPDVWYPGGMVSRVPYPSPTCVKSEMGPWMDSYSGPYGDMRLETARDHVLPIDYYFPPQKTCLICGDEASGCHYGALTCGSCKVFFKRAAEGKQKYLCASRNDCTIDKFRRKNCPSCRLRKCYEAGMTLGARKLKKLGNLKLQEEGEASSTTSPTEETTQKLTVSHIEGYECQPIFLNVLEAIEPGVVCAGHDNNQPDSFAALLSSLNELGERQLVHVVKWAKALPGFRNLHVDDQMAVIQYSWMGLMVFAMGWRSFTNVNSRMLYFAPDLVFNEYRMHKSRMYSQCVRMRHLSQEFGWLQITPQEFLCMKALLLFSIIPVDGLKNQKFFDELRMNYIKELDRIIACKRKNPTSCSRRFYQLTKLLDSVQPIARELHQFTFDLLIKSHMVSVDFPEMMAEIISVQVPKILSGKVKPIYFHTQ
Summary of the method: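 Stimulation of an AR-responsive β-lactamase reporter in GripTite HEK293 cells was measured after 16 h compound exposure at 37 °C, via CCF4 fluorescence after 2 h RT. EC50 from Hill fits, normalized to R1881 at 30 nM.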

[15] = target: Androgen receptor (Homo sapiens) (UniProt P10275); assay: qHTS assay for small molecule antagonists of androgen receptor signaling (AID 588516; active = well fitted curve in the direction sought with a large enough effect in the signal ratio, with a control signal flat, not every such curve was filed as active; the % refers to the signal ratio; also: % is scaled to controls: 0 for no effect and ±100 for the full control effect); conditions: AR-UAS-bla HEK293, beta-lactamase ratio, antagonist mode, 16 h; series mostly up to 76.8 µM
Summary of the method: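 Antagonist-mode qHTS: inhibition of R1881 (10 nM)-driven beta-lactamase expression in GripTite HEK 293 cells is measured after 16 h; values are Hill-derived IC50s normalized between R1881 and DMSO wells.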

[16] = target: Peroxisome proliferator-activated receptor delta (Homo sapiens) (UniProt Q03181); assay: qHTS assay for small molecule agonists of peroxisome proliferator-activated receptor delta signaling (AID 588534); conditions: HEK293T PPARdelta-UAS-bla, beta-lactamase ratio, 18 h; series mostly up to 76.7 µM;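 also: 0% = DMSO basal wells and 100% = positive control agonist at 10 µM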
Chain of Peroxisome proliferator-activated receptor delta (Homo sapiens) (Q03181 whole entry, looked up): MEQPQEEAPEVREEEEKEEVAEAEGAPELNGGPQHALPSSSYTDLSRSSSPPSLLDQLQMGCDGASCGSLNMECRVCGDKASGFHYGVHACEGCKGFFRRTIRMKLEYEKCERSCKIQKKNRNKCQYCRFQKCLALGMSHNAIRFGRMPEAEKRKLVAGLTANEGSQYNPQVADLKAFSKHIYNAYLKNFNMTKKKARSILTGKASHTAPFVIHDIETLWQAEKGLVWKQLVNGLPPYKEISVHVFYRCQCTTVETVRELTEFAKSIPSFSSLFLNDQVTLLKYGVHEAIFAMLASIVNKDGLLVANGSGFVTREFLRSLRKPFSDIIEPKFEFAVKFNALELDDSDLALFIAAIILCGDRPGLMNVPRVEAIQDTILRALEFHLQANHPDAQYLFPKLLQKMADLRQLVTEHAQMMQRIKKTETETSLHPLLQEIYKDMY
Summary of the method: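 Titration series tested in agonist mode on beta-lactamase reporter cells; 18 hrs at 37 C after a 5 hr pre-incubation. Readout: CCF4 fluorescence, 2 hrs RT. Hill equation gives EC50 and maximal response.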

[17] = qHTS assay for small molecule antagonists of peroxisome proliferator-activated receptor delta signaling (AID 588535; active = well fitted inhibition curve with a large enough effect in the signal ratio, with a control signal flat, not every such curve was filed as active; the % refers to the signal ratio;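 as to max response: cells co-treated with a PPAR-delta agonist as stimulator during compound exposure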); conditions: HEK293T PPARd-UAS-bla, beta-lactamase FRET ratio, 18 h; 460 nm channel
Summary of the method: (§1)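 Antagonist-mode qHTS using GeneBLAzer PPAR-delta-UAS-bla HEK293T cells; compound exposure 18 hrs at 37 C over a titration. Ratiometric CCF4 fluorescence at 460/530 nm; concentration-response points fitted to the Hill equation.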

[18] = target: Peroxisome proliferator-activated receptor delta (Homo sapiens) (UniProt Q03181); assay: as above; conditions: HEK293T PPARd-UAS-bla, beta-lactamase FRET ratio, 18 h; series mostly up to 76.7 µM
Summary of the method: as §1

[19] = target: Thyroid hormone receptor beta (Homo sapiens) (UniProt P10828); assay: qHTS assay for small molecule agonists of thyroid hormone receptor beta signaling (AID 588545); conditions: TR-UAS-bla GripTite HEK 293, beta-lactamase ratio, agonist mode, 18 h; series mostly up to 76.7 µM
Chain of Thyroid hormone receptor beta (Homo sapiens) (P10828 whole entry, looked up): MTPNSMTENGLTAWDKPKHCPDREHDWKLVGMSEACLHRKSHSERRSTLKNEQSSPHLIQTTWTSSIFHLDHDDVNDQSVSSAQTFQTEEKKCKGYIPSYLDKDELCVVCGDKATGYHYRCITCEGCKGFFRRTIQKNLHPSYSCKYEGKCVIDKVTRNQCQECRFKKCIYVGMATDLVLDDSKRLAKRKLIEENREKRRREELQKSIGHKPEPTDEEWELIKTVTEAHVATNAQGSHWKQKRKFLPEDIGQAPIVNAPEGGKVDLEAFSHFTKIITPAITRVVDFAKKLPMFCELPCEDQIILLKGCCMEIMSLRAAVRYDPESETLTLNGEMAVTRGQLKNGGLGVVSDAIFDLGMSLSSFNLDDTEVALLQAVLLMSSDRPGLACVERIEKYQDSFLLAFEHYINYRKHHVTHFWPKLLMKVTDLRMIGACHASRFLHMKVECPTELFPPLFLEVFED
Summary of the method: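 HEK 293 TR-UAS-bla; agonist mode; 18 hrs, 37 C; CCF4, ex 405/em 460 and 530 nm; norm. T3 10 nM = 100%, DMSO = 0%; Hill fit → EC50, efficacy.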

## Cc1ccc2cc3c(ccc4ccccc43)c3c2c1CC3
[1]
  max response: 24.7%
[2]
  Potency: 2.17 µM (active)

## CCCCC[C@H]1C(=O)O[C@H](C)[C@H](NC(=O)c2cccc(NC=O)c2O)C(=O)O[C@@H](C)[C@@H]1OC(=O)CC(C)C
[3]
  remaining parasite growth % (stronger effect = lower value): 20.4%
[4]
  activity, percent of control: 8.53%
[5]
  remaining proliferation (% of control), lower = more inhibition: 6.18%

## CCN1C[C@]2(COC)[C@H](O)C[C@H](OC)[C@]34C1C([C@H](OC)[C@H]23)[C@]1(OC(C)=O)C2[C@@H](OC(=O)c3ccccc3)C(O)(C[C@H]24)[C@@H](OC)[C@@H]1O
CP297
  Potency: inactive

## CC(C)(c1ccc(OCC2CO2)cc1)c1ccc(OCC2CO2)cc1 (stereo not given)
[6]
  Potency: > 92 µM (inactive)
[7]
  Potency: > 92 µM (inactive)
[8]
  activity change, negative = cytotoxicity: -4.11% (inactive)
[9]
  activity change, negative = cytotoxicity: -5.07% (inactive)
[10]
  outcome: inactive
[11]
  outcome: inactive
[12]
  outcome: inactive
[13]
  Potency: inactive
[14]
  activation: 11.4% (inactive) and -15.4% (inactive)
[15]
  outcome: inactive
[16]
  Potency: inactive
[17]
  max response: 35.6%
[18]
  outcome: inactive
[19]
  Potency: inactive
